# Test results reported in ChEMBL document CHEMBL1961873, “Compounds: GSK PKIS; Assays: Nanosyn kinase panel” (2012).
# Several values for one entry are separate records, joined by “and”; a condition that tells them apart may be missing. Equal values may be shown once.
# Legend:
# [1] = target: High affinity nerve growth factor receptor (Homo sapiens) (UniProt P04629); conditions: at 1 µM;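 note: each value is the mean percent inhibition of TRKA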
# [2] = target: BDNF/NT-3 growth factors receptor (Homo sapiens) (UniProt Q16620); conditions: at 0.1 µM
# [3] = target: BDNF/NT-3 growth factors receptor (Homo sapiens) (UniProt Q16620); conditions: at 1 µM
# [4] = target: NT-3 growth factor receptor (Homo sapiens) (UniProt Q16288); conditions: at 0.1 µM
# [5] = target: NT-3 growth factor receptor (Homo sapiens) (UniProt Q16288); conditions: at 1 µM
# [6] = target: T1, Tyrosine-protein kinase TXK (Homo sapiens) (UniProt P42681); conditions: at 0.1 µM
# T1 sequence (whole entry): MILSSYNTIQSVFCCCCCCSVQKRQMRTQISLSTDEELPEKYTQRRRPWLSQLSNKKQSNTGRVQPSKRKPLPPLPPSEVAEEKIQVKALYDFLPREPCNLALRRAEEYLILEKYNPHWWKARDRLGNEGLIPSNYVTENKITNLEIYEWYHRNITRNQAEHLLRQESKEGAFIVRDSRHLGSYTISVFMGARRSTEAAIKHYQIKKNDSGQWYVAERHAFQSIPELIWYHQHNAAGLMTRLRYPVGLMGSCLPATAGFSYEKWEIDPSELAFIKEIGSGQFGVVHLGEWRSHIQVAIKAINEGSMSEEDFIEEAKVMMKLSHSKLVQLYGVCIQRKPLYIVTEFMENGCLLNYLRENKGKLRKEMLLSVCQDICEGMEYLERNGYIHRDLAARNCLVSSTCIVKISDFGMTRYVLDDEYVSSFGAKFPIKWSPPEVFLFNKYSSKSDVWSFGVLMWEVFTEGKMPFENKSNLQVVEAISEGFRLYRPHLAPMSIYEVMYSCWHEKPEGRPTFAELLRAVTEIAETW
# [7] = target: T1, Tyrosine-protein kinase TXK (Homo sapiens); conditions: at 1 µM
# [8] = target: Non-receptor tyrosine-protein kinase TYK2 (Homo sapiens) (UniProt P29597); conditions: at 0.1 µM;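 note: each value is a mean of the inhibition readings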
# [9] = target: T2, Dual specificity protein kinase TTK (Homo sapiens) (UniProt P33981); conditions: at 1 µM;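 note: reported figures are mean TTK inhibition at 1 µM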
# T2 sequence (whole entry): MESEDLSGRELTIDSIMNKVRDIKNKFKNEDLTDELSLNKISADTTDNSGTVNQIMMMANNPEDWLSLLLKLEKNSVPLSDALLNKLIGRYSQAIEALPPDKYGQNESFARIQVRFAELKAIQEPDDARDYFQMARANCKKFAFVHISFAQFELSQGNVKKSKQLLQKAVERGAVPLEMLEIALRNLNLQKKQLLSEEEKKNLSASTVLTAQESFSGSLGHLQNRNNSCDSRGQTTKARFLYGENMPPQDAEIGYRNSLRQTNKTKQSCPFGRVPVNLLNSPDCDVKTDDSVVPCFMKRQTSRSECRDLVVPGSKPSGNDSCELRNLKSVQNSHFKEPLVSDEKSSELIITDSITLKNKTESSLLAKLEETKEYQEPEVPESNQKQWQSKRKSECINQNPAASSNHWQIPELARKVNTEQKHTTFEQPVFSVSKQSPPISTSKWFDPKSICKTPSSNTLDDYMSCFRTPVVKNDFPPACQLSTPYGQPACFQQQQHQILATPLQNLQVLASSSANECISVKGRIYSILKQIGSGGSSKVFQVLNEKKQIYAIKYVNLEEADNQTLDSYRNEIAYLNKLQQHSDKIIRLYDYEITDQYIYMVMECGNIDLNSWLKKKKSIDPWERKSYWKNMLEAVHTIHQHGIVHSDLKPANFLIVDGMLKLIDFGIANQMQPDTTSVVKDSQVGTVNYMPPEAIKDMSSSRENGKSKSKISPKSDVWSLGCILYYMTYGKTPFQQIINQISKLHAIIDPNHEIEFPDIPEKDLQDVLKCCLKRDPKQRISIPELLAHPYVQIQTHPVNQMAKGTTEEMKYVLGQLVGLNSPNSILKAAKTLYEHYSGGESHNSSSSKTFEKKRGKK
# [10] = target: T3, Aurora kinase A (Homo sapiens) (UniProt O14965); conditions: at 0.1 µM
# T3 sequence (whole entry): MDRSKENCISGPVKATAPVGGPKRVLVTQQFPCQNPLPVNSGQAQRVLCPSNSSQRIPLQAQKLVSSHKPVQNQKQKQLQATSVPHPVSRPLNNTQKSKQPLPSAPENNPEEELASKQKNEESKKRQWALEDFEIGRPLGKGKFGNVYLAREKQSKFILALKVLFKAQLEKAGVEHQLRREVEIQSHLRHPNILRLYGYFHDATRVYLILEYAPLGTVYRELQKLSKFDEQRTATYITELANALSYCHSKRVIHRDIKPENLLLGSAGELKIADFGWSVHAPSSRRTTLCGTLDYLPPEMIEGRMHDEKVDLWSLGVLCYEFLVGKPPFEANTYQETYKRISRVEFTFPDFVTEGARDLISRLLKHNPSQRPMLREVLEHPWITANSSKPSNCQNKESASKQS
# [11] = target: T3, Aurora kinase A (Homo sapiens); conditions: at 1 µM
# [12] = target: Aurora kinase B (Homo sapiens) (UniProt Q96GD4); conditions: at 0.1 µM
# [13] = target: Aurora kinase B (Homo sapiens) (UniProt Q96GD4); conditions: at 1 µM
# [14] = target: T4, Aurora kinase C (Homo sapiens) (UniProt Q9UQB9); conditions: at 0.1 µM
# T4 sequence (whole entry): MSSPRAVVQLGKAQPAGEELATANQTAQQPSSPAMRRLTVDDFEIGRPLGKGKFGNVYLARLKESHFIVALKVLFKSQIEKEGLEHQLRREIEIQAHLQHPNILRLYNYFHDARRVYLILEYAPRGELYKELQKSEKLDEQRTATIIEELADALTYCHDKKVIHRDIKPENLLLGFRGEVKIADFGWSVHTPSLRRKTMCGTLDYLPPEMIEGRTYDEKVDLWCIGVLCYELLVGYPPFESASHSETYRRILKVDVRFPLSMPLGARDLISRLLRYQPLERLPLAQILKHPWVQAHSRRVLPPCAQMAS
# [15] = target: T4, Aurora kinase C (Homo sapiens); conditions: at 1 µM
# [16] = target: Serine/threonine-protein kinase 10 (Homo sapiens) (UniProt O94804); conditions: at 0.1 µM
# [17] = target: Serine/threonine-protein kinase 10 (Homo sapiens) (UniProt O94804); conditions: at 1 µM
# [18] = target: T5, Mitogen-activated protein kinase kinase kinase kinase 2 (Homo sapiens) (UniProt Q12851); conditions: at 0.1 µM
# T5 sequence (whole entry): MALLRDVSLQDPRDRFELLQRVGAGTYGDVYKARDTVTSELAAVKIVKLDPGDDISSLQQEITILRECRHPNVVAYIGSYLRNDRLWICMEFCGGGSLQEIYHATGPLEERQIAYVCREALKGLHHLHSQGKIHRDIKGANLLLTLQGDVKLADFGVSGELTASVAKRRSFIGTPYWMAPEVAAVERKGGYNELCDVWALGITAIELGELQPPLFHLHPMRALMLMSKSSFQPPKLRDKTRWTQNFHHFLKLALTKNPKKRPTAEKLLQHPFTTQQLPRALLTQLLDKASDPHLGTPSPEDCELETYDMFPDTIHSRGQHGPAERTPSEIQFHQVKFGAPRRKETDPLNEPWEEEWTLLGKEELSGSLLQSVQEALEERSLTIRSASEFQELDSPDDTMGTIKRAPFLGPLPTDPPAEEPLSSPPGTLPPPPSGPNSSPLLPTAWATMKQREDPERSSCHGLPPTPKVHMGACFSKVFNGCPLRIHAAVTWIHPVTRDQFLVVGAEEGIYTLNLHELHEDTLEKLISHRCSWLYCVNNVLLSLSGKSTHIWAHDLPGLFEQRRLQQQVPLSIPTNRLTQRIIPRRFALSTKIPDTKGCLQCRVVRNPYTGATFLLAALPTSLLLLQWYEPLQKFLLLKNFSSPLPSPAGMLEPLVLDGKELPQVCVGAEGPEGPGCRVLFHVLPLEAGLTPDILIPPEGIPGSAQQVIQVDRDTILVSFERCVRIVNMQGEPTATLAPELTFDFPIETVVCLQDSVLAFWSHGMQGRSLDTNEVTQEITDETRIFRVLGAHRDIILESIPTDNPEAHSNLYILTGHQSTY
# [19] = target: T5, Mitogen-activated protein kinase kinase kinase kinase 2 (Homo sapiens); conditions: at 1 µM
# [20] = target: Mitogen-activated protein kinase kinase kinase kinase 4 (Homo sapiens) (UniProt O95819); conditions: at 0.1 µM
# Chain of Mitogen-activated protein kinase kinase kinase kinase 4 (Homo sapiens) (O95819 2-1239 limits assumed): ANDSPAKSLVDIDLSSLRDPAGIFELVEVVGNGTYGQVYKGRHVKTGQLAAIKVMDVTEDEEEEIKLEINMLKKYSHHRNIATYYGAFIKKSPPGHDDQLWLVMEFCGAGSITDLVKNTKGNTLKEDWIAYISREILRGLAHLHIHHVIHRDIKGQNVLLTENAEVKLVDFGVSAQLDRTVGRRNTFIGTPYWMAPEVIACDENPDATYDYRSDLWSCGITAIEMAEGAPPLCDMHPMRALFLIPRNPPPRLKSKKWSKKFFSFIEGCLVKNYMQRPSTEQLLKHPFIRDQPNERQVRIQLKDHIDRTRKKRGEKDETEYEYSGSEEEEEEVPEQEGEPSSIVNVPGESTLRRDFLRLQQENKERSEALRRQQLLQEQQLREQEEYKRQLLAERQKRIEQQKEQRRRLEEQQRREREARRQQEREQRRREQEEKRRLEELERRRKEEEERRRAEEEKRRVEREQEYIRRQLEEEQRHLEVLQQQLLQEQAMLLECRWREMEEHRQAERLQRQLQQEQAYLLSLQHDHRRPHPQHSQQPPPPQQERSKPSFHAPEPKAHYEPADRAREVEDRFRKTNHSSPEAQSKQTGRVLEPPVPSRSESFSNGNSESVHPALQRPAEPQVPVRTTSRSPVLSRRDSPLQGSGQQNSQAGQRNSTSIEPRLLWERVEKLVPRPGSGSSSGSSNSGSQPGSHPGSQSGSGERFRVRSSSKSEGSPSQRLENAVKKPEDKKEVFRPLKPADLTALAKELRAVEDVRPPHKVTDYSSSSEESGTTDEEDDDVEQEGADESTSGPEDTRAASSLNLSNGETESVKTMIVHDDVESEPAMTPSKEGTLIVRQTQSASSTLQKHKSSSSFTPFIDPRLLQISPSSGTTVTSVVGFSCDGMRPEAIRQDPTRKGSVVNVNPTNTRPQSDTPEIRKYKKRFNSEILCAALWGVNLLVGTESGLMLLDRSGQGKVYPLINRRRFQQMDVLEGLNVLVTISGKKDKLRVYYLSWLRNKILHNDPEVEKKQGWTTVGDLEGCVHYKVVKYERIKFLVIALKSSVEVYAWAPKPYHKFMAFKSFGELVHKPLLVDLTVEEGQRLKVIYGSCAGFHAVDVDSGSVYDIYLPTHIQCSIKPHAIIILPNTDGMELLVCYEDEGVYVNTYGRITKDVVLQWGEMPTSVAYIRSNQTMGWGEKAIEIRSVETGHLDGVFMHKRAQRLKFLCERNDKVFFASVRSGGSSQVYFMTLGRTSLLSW
# Chain of High affinity nerve growth factor receptor (Homo sapiens) (P04629 33-796 limits assumed): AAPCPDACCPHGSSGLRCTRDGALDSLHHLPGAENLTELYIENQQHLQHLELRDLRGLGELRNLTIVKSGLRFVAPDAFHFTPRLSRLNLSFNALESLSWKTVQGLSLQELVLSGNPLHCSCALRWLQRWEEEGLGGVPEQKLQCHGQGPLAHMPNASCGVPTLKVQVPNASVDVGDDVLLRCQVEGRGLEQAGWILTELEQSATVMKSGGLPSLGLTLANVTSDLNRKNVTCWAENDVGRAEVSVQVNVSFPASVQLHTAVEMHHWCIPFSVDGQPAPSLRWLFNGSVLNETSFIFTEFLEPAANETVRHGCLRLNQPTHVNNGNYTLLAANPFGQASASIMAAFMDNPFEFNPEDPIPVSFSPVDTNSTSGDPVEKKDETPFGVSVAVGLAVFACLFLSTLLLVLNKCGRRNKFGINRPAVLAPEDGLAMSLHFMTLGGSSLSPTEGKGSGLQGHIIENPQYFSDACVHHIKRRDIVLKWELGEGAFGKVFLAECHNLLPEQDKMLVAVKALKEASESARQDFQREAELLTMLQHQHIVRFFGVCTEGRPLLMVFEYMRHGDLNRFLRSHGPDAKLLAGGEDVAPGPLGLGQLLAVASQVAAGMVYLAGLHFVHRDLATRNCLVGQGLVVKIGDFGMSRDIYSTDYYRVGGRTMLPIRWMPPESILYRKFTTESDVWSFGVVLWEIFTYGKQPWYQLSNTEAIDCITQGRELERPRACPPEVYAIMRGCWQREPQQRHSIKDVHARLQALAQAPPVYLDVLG
# Chain of Non-receptor tyrosine-protein kinase TYK2 (Homo sapiens) (P29597 whole entry): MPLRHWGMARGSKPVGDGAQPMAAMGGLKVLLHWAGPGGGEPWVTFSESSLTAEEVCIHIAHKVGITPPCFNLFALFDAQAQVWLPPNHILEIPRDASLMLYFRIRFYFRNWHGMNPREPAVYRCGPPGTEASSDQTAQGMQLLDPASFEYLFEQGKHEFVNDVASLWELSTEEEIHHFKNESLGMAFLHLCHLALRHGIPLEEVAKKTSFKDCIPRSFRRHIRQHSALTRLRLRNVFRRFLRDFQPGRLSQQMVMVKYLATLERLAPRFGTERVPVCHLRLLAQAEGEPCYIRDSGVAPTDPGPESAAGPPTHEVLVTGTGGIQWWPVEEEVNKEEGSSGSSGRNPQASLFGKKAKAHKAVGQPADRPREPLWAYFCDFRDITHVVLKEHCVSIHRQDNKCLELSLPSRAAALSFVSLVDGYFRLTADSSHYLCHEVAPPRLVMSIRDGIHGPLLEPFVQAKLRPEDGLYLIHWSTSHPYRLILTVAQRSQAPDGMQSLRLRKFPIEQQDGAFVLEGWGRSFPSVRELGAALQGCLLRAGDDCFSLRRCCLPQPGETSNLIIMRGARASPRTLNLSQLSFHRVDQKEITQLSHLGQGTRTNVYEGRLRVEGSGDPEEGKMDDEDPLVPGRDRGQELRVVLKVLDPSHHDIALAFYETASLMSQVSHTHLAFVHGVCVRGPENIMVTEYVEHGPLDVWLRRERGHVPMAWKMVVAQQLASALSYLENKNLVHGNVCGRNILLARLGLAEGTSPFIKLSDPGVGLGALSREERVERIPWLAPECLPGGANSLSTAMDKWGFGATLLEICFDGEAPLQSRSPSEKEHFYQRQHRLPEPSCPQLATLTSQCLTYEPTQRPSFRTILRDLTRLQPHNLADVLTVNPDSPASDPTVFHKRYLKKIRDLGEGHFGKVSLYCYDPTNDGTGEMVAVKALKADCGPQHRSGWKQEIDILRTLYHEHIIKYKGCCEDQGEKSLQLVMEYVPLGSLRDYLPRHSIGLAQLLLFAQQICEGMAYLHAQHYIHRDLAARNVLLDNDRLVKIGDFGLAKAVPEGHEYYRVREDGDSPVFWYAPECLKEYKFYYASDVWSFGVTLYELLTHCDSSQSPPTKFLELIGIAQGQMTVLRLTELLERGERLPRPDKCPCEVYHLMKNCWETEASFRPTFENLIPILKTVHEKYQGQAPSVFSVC
# Chain of Aurora kinase B (Homo sapiens) (Q96GD4 whole entry): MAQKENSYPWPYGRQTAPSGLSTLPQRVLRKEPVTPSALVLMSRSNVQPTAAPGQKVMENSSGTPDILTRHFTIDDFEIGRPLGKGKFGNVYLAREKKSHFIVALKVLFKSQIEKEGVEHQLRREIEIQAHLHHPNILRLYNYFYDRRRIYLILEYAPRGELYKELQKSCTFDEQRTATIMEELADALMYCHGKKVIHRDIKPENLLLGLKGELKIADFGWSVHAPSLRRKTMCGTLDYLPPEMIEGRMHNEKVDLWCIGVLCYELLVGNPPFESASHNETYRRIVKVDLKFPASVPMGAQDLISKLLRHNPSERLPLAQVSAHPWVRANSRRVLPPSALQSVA
# Chain of BDNF/NT-3 growth factors receptor (Homo sapiens) (Q16620 32-822 limits assumed): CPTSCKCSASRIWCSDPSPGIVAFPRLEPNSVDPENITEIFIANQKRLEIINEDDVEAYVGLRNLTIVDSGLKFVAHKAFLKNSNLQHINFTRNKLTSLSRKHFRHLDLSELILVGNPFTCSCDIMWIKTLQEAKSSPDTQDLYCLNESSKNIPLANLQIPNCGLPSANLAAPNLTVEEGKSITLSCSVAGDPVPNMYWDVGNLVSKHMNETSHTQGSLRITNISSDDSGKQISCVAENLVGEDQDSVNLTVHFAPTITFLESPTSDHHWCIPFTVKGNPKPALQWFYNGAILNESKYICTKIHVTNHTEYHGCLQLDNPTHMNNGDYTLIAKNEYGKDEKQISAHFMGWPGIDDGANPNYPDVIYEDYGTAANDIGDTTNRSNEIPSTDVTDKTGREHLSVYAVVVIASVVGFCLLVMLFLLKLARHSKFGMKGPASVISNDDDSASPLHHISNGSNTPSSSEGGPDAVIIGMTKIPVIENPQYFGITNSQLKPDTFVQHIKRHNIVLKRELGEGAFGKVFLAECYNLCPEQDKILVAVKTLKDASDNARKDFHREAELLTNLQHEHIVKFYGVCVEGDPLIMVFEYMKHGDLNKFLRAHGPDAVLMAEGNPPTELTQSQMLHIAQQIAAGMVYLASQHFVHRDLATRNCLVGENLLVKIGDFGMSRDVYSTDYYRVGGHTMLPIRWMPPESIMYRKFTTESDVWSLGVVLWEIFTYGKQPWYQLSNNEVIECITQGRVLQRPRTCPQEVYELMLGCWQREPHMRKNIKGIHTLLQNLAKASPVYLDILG
Structure (SMILES),inhibition [1],inhibition [2],inhibition [3],inhibition [4],inhibition [5],inhibition [6],inhibition [7],inhibition [8],inhibition [9],inhibition [10],inhibition [11],inhibition [12],inhibition [13],inhibition [14],inhibition [15],inhibition [16],inhibition [17],inhibition [18],inhibition [19],inhibition [20]
CN(c1ccc(NC(=O)NCCN2CCOCC2)cc1)c1ccnc(Nc2ccc(CS(C)(=O)=O)cc2)n1,5.98%,3.15%,8%,1.78%,11.3%,16.9%,57.7%,-6.06%,7.72%,24.5%,93.9%,29.7%,76.9%,43.8%,104%,11.9%,34.2%,0.62%,3.53%,4.19%
CN(C)CCNC(=O)Nc1ccc(N(C)c2ccnc(Nc3ccc(CS(C)(=O)=O)cc3)n2)cc1,7.1%,2.82%,9.09%,4.45%,11.9%,8.39%,34.3%,-2.14%,11.4%,13.7%,79%,21.6%,69.1%,21.9%,94.5%,7.91%,36.7%,0.59%,2.02%,4.07%
CN1CCC(C(=O)Nc2n[nH]c3nc(-c4ccc(O)cc4)c(Br)cc23)CC1,1.2% and 2.04%,2.51% and 1.42%,3.32% and 2.74%,3.04% and 2.59%,4.91% and 0.79%,-0.5% and 4.86%,-0.68% and 3.3%,-2.31% and 0.31%,19% and 6.37%,-1.93% and 2.95%,3.82% and 3.89%,-1.01% and 4.45%,4.6% and 6.84%,-1.83% and 3.73%,-7.86% and 5.17%,4.1% and 3%,13.5% and 9.07%,4.77% and 3.87%,24.7% and 19.9%,7.33% and 2.89%
CNC(=O)c1ncccc1Nc1nc(Nc2cc3c(cc2OC)CCCN3C(=O)CN(C)C)nc2[nH]ccc12,6.12%,3.17%,5.34%,2.2%,5.36%,3.73%,1.5%,-3.3%,35.2%,2.64%,6.59%,3.79%,8.73%,2.36%,4.16%,7.25%,4.81%,1.56%,4.18%,4.22%
c1cnn2ncc(-c3ccnc(NCCCN4CCOCC4)n3)c2c1,1.75%,3.17%,1.35%,3.48%,2.63%,1.71%,-0.63%,-5.16%,8.22%,2.65%,8.82%,2.38%,5.43%,-0.51%,1.86%,4.84%,1.98%,-0.2%,1.94%,4.7%
COc1cccc(-n2ncc3c(N/N=C/c4ccc(C(=O)NCCN(C)C)cc4)ncnc32)c1,12.1%,5.53%,26.5%,3.96%,20.7%,7.49%,29.4%,-5.03%,11.6%,8.37%,62.7%,7.23%,38.6%,5.58%,57%,23%,61.2%,3.89%,21.8%,31.3%
Cn1c(-c2nonc2N)nc2cnccc21,0.76%,1.23%,0.53%,2%,1.22%,4.05%,4.22%,-2.09%,8.28%,1.22%,7.19%,1.6%,4.18%,1.42%,4.49%,4.28%,7.08%,0.8%,6.6%,6.14%
O=C(Nc1n[nH]c2nnc(-c3cccnc3)cc12)C1CC1,-0.64%,-0.74%,0.57%,-0.44%,-0.22%,0.3%,2.21%,1.8%,2.14%,0.85%,0.07%,0.12%,3.67%,-1.84%,3.75%,-0.21%,0.78%,0.63%,1.06%,3.78%
CS(=O)(=O)Nc1ccc(-c2ccc3c(NC(=O)C4CC4)n[nH]c3c2)cc1,3.27%,2.22%,5.91%,2.1%,9.06%,2.62%,5.31%,-0.89%,11.9%,2.55%,20.2%,4.33%,8.21%,1.71%,23.3%,5.26%,6.56%,1.04%,5.76%,6.29%
